# Experimental data: publication PMC4336329 (PLoS ONE, 2015)
# The campaign covered roughly 310,000 compounds. About 14,000 (4.5%) showed an effect of 50% or more. The effect is printed as a negative number. Shown is part of a subset that was picked to be rich in strong results.
# Molecular target: human ether-à-go-go-related gene (hERG) potassium channel (human, UniProt Q12809)
# Experiment: primary screen, population patch clamp on CHO cells stably expressing hERG; higher = less effect of the substance
# 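Further: peak tail current of the secondary pulse compared with the same well before compound.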
# Chain of human ether-à-go-go-related gene (hERG) potassium channel (Q12809 whole entry, looked up): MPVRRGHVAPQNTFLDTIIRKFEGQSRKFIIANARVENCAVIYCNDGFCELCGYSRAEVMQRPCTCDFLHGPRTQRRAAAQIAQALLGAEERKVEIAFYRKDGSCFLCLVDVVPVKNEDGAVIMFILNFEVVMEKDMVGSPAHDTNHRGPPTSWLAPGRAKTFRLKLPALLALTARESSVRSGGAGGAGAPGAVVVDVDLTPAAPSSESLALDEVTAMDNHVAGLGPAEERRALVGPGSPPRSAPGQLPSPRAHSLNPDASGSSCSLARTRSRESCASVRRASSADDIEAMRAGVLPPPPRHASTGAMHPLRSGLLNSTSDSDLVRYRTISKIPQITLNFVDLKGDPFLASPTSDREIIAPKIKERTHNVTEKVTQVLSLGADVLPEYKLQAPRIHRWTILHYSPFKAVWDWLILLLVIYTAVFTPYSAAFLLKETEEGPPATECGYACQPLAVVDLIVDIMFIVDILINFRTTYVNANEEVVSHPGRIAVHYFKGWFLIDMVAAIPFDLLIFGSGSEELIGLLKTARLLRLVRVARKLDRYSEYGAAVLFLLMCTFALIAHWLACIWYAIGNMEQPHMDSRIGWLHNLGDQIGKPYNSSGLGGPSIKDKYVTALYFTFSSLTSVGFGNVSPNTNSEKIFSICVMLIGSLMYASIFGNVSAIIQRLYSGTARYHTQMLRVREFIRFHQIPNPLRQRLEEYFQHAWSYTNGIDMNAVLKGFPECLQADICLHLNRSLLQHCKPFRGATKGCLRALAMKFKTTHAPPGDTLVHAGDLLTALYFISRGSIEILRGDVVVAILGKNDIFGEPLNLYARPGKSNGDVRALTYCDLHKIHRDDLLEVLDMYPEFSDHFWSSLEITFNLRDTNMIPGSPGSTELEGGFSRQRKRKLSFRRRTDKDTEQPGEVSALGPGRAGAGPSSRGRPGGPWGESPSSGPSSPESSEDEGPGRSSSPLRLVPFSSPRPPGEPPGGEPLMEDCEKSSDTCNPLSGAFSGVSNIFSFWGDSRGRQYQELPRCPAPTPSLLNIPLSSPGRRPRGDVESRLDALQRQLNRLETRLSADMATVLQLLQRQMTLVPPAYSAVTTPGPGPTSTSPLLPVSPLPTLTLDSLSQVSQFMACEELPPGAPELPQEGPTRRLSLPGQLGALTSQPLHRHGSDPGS
row,SMILES,"hERG current change (%, negative = inhibition) at 10uM [%]"
1,Cc1cc(NCCCn2ccnc2)n2nc(-c3ccc(F)cc3)cc2n1,-14
2,Cc1cccc(-c2nnc3n2N=C(c2ccccc2Br)CS3)c1,-14.4
3,COc1ccccc1N1CCN(C2CCN(S(=O)(=O)c3ccc(C)cc3)CC2)CC1,-36.4
4,O=C(c1cccc(Cl)c1)N1CCC(N2CCC(C(=O)N3CCCC3)CC2)CC1,-49.1
5,Cc1ccccc1OCCCC(=O)Nc1ccc(Br)cc1,5.24
6,CCNC(=S)N1CCN(CCN=CC2=C(O)CC(C)(C)CC2=O)CC1,-9.75
7,O=C(NCc1ccco1)/C(=C\c1ccco1)NC(=O)c1cccs1,-14.8
8,O=C1/C(=C2\C(=O)N(Cc3ccc(F)cc3)c3ccccc32)SC(=S)N1CCS(=O)(=O)O,4.31
9,Cc1cccc(-n2c(O)c(C=NC3CCS(=O)(=O)C3)c3ccccc3c2=O)c1C (centres unmarked),-54.1
10,CCCCC(c1nnnn1C1CCCC1)N1CCN(C2CCCC2)CC1.Cl (centres unmarked),-85.6
11,CCCCn1c(CCNC(=O)CC)nc2ccccc21,-11.2
12,CC(C)C(=O)N1N=C(c2ccc(NS(C)(=O)=O)cc2)CC1c1cccs1 (centres unmarked),-68.7
13,Cc1ccc(N2C(=O)CSC2c2cccnc2)cc1F (centres unmarked),5.77
14,O=C(O)c1ccccc1C(=O)NCc1cccnc1,-32.8
15,O=C(NCC1CCCO1)c1ccc(Cl)c(S(=O)(=O)Nc2ccccc2)c1 (centres unmarked),2.86
16,CC(C)CC(=O)C(=O)[O-].[Na+],-0.864
17,CN1CCN(C(=O)CSc2ccc(C(F)(F)F)cc2[N+](=O)[O-])CC1,-10.2
18,CC(=O)N/C(=N/c1nc(C)cc(C)n1)Nc1ccc(NC(C)=O)cc1,9.5
19,O=C(COc1ccc(Br)cc1CO)Nc1ccccc1F,-2.36
20,CCN1CCCC1CNC(=O)C(=O)NC(C)c1ccccc1 (centres unmarked),13
21,Cc1ccccc1C(=O)Nc1cccc(-c2ccc3nncn3n2)c1,-2.94
22,CN(CCc1ccccc1)C1CCCN(S(=O)(=O)N(C)C)C1 (centres unmarked),-15.7
23,COc1ccc(OC)c(CN2CCN(S(=O)(=O)c3ccc(NC(C)=O)cc3)CC2)c1.O=C(O)C(=O)O,-3.01
24,COc1ccc(OC)c(CN2CCN(C(=O)CCNC(=O)c3ccc(Br)cc3)CC2)c1,-45.7

row,SMILES,"hERG current change (%, negative = inhibition) at 10uM [%]"
1,CCCCc1oc2c(c(=O)c1C)C(=O)CC(c1ccccc1)C2 (centres unmarked),-59.8
2,COC(=O)C1CCN(Cc2c(C(=O)N3C[C@@H](C)O[C@@H](C)C3)nc3ccc(Cl)cn23)CC1,21.1
3,Cc1ccc(CNC(=O)CCC2CCCN(C(=O)c3ccc4c(c3)OCO4)C2)o1 (centres unmarked),-20.5
4,CCN(c1ccccc1)S(=O)(=O)c1ccc(N2CCN(c3ccccc3O)CC2)nc1,-0.538
5,O=C(Nc1ccccc1-c1nnn(CC(=O)N2CCc3ccccc3C2)n1)C1CCC1,-52.8
6,Cc1cc(C(=O)C(C)OC(=O)C2=NNC(=O)CC2)c(C)n1-c1ccc(OC(F)F)cc1 (centres unmarked),-73.3
7,CC(C)c1ccc(NC2CCCN(C(=O)CCN3CCOCC3)C2)cc1 (centres unmarked),0.518
8,Cc1c(CCOC(=O)C23CC4CC(CC(C4)C2)C3)sc[n+]1Cc1ccccc1.[Cl-],-8.89
9,FC(F)Oc1ccc(NC(=S)N2CCN(Cc3ccccc3)CC2)cc1,-56
10,NS(=O)(=O)c1ccc(CCNC(=O)/C=C/c2ccc([N+](=O)[O-])cc2)cc1,-69.8
11,Cc1c(NC(=O)CSc2nccn2C)c(=O)n(-c2ccccc2)n1C,10.9
12,CCCc1nnc(SCC(=O)Nc2ccc(OC)cc2)o1,28.8
13,CN(c1ccc(C(=O)N2CCOCC2)cc1)S(=O)(=O)c1cccs1,29
14,c1ccc(-n2cc(CN3CCCC(CN4CCCC4)C3)c(-c3ccc4c(c3)OCO4)n2)cc1 (centres unmarked),-29.2
15,Cc1[nH]c(=O)[nH]c(=O)c1S(=O)(=O)Nc1ccc(F)cc1Cl,17.1
16,Cc1cc(Cl)ccc1OCC(=O)Nc1cccc(S(=O)(=O)N2CCCC2)c1,-1.87
17,O=C(CNC(=O)N1CC(=O)Nc2ccccc21)Nc1nccs1,12
18,Cc1ccc(SCC(=O)NCc2ccncc2)cc1,-6.77
19,CC(C)C(NC(=O)CN(c1cccc(F)c1)S(C)(=O)=O)C(C)C,1.21
20,CCCC(=O)Nc1c2c(nn1-c1cccc(Cl)c1)CS(=O)(=O)C2,-53.4
21,CCc1ccc(-c2nc(CN3CCCC(C(=O)O)C3)c(C)o2)cc1 (centres unmarked),14.2
22,COc1cccc(C2C(C(=O)c3sc(C)nc3C)=C(O)C(=O)N2CCN2CCOCC2)c1 (centres unmarked),10.8
23,Cc1ccc(CN(CC(=O)NCc2ccc3c(c2)OCO3)C(=O)c2csnn2)cc1,-50.5
24,CCn1cc(C(=O)OCC(=O)OC2CC(C)CCC2C(C)C)c(=O)c2ccc(C)nc21 (centres unmarked),-51.8

row,SMILES,"hERG current change (%, negative = inhibition) at 10uM [%]"
1,N=C1/C(=C\c2coc3ccccc3c2=O)C(=O)N=C2SC(c3ccncc3)=NN12,-59
2,CCN(CC)C(=O)c1c2c(nc3ccccc13)-c1ccccc1CC2,-12.6
3,O=C(Nc1cc(C(F)(F)F)ccc1N1CCCCC1)c1ccco1,21.2
4,Cn1cc(/C=N\NC(=O)C2COc3ccccc3O2)c2ccccc21 (centres unmarked),9.62
5,CCC(Oc1ccccc1)C(=O)Nc1ccc(C)c(S(=O)(=O)N2CCOCC2)c1 (centres unmarked),-18
6,CCOc1ccc(CN2CCN(CC3=Cc4cccc(OC)c4OC3)CC2CCO)cc1 (centres unmarked),-83.4
7,COc1ccccc1N1CCN(CCN2C(=O)C3CCCN3C2=O)CC1 (centres unmarked),12
8,CC(C)C(=O)Nc1ccc(NC(=O)CCc2ccccc2)cn1,18.4
9,O=C(NCC(=O)N(c1cnc2ccccc2c1)C(C(=O)NC1CCCC1)c1ccncc1)c1ccco1 (centres unmarked),8.74
10,COc1ccccc1N1CCN(C2=Nc3cccc4cccc2c34)CC1,-71.5
11,COc1ccc(NC(C)=O)cc1NS(=O)(=O)c1ccc2c(c1)OCCO2,21.4
12,O=C(NC(CC(=O)N1CCN(c2ccccc2)CC1)c1ccccc1)c1ccccc1Cl (centres unmarked),-46.8
13,CC12CCC(=O)N1C(C(=O)NCc1ccccc1Cl)CS2 (centres unmarked),-9.42
14,O=C(Nc1ccc(N2CCCCC2)c(Cl)c1)c1ccc2c(c1)OCCO2,-1.06
15,CCOC(=O)c1c(C)[nH]c(C)c1C(=O)COC(=O)C1CCCN1S(=O)(=O)c1ccccc1F (centres unmarked),-2.63
16,Cc1cc2ncn(/N=C/c3ccc([N+](=O)[O-])o3)c2cc1C,-0.858
17,COCc1ccc(C(=O)NC2CC(C)(C)Cc3c2cnn3-c2ccc(C)cc2)o1 (centres unmarked),-39.3
18,COc1cccc(CN2CCN(Cc3ccc(C)o3)CC2CCO)c1 (centres unmarked),-21.2
19,CN1CCN(NC(=O)c2cc(-c3ccccn3)nc3ccccc23)CC1,14
20,COc1ccccc1-c1noc(Cn2cc(S(=O)(=O)N3CCCC3)ccc2=O)n1,-3.72
21,COC(=O)c1c(-c2cccs2)csc1NC(=O)CSc1ncnc2sc(C)c(C)c12,0.474
22,CCN(CC)CCn1c2c(c(SCC(=O)Nc3nc4ccccc4s3)nc1=O)CCCC2,-60.2
23,COc1ccccc1C(O)(C(=O)NN(C)c1ccccc1)c1ccccc1OC,9.03
24,COc1ccc(CC(=O)Nc2c3c(nn2-c2cccc(C)c2C)CS(=O)(=O)C3)cc1,-24.5

row,SMILES,"hERG current change (%, negative = inhibition) at 10uM [%]"
1,COc1ccc2ccccc2c1CN(C)Cc1ccccc1.O=C(O)C(=O)O,-51.7
2,CCOC(=O)c1[nH]c2ccc(OC)cc2c1NC(=O)c1ccccc1C(=O)O,14.2
3,CCCCCC(=O)N/N=C/c1ccc(N(C)C)cc1,-19.2
4,COc1ccccc1NC(=O)CN1CCN(CC(=O)Nc2ccc3c(c2)OCO3)CC1,-72
5,O=C(c1ccc(F)c(S(=O)(=O)N2CCOCC2)c1)N1CCN(c2ncccn2)CC1,-4.06
6,CC(CCc1ccccc1)NC(=O)CNC(=O)COc1ccccc1 (centres unmarked),-0.873
7,CCOC(=O)COc1coc(CN2CCN(c3ccc(F)cc3)CC2)cc1=O,-19.4
8,CC(NC(=O)CN(C)S(=O)(=O)c1ccc(F)cc1)C1CC2CCC1C2 (centres unmarked),-2.34
9,Cc1cc(C)nc(/N=C(\N)Nc2cc([N+](=O)[O-])ccc2C)n1,-49
10,CC1CCCC(C)N1CC(O)COCc1ccccc1F.Cl (centres unmarked),13.2
11,CC(CC(=O)N1CCN(c2ccccc2)CC1)S(=O)(=O)c1ccc2c(c1)NC(=O)CO2 (centres unmarked),-20.1
12,Cc1cc(CNC(=O)CC2C(=O)NCCN2Cc2ccccc2C(F)(F)F)nn1C (centres unmarked),9.04
13,Cc1ccsc1C(=O)C1CCCN(Cc2cccc(-n3cccn3)c2)C1 (centres unmarked),-65.4
14,C=CCOc1ccccc1CN1CCCN(C)CC1,6.51
15,Cc1sc2nc(C(C)C)nc(SCC(=O)N3CCOCC3)c2c1C,-0.958
16,CC(=O)Nc1ccc(OCC(O)CN2CCN(c3ccc(Cl)cc3)CC2)cc1 (centres unmarked),-52.7
17,O.O=C(OCC1OC2C(Oc3nc(=O)ccn32)C1O)c1ccccc1 (centres unmarked),-0.213
18,CCC(C)NS(=O)(=O)c1ccc(F)c(C(=O)Nc2c(F)cc(F)cc2Br)c1 (centres unmarked),-60.8
19,Nc1ccccc1-c1nnc(SCc2ccccc2Cl)[nH]c1=O,-0.313
20,Cc1oc(-c2cccc(Cl)c2)nc1CN1CCCC(C(=O)NCCCN2CCOCC2)C1 (centres unmarked),-28.1
21,O=C(O)c1ccc(C(=O)O)c(C(=O)c2ccc(NC(=O)c3ccccc3)cc2)c1,8.99
22,COc1ccccc1C(c1nnnn1C(C)(C)C)N1CCCCCC1 (centres unmarked),-20.9
23,CCOc1cc(/C=N/NC(=O)c2ccc(CN3CCOCC3)cc2)ccc1OC,-19.1
